Source: PubChem BioAssay
PI5P4K alpha inh: blocks human PI5P4K alpha kinase activity | max response, % | 330,000 tested, 1.2% active | PI5P4Kalpha enzyme, ADP-Glo luminescence, 60 min; stronger effect = lower value; active means max response of -50% or lower; inconclusive means between -30% and -50%; inactive means -30% or higher; further: value at the top dose of about 77 µM
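Enzyme plus substrate dispensed, test compounds pinned in, then ATP (5 microM final) added. After 60 min at RT, ADP-Glo reagent 1 for 45 min and reagent 2 for 30 min preceded luminescence imaging.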
BAZ2B block: blocks human BAZ2B; Q9UIF8; AlphaScreen BAZ2B-H3K14Ac peptide displacement; Potency, µM (highest dose often 114 µM), usual class: inhibitors; 360,000 tested, 4.4% active; AID 504333; further: nearly all actives have a fitted effect of over 60% in size
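Inhibition is scored as reduced AlphaScreen emission. The BAZ2B/b-H3(5-23)K14Ac complex (50 nM each) in PBS pH 7.4, 0.01% Tween-20 meets compound (up to 110 uM) for 30 min at RT before bead addition.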
HP1b binding inh: blocks HP1-beta chromodomain binding to methylated histone tails; AlphaScreen HP1-beta / biotin-H3K9me3 peptide binding; 390,000 tested, 0.56% active; P83916; Potency, µM (titrated, usually from 114 µM), usual class: inhibitors; further: nearly all actives have a fitted effect of over 70% in size
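HP1-beta protein (50 nM final) preincubated 30 min at room temperature with biotinylated H3(1-18)K9me3 peptide (50 nM) in PBS pH 7.4, 0.01% Tween-20, then compound added for 30 min. AlphaScreen streptavidin donor/nickel chelate acceptor beads (10 ug/mL final), 30 min dark, luminescence read.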
G9a inh: G9a (human) methyltransferase inhibition. Q96KQ7. G9a H3K9 monomethylation, AlphaScreen, 2 h. Potency, µM (doses to about 102 µM), most hits filed as inhibitors. 350,000 tested, 8.8% active; further: nearly all actives have a fitted effect of over 75% in size
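Quantitative HTS format: methyltransferase activity on a biotin-tagged H3K9 peptide is measured by AlphaScreen, using a rabbit anti-monomethyl-H3K9 antibody with streptavidin donor and anti-IgG acceptor beads. Final levels are 20 nM enzyme, 500 nM peptide, 20 uM SAM; 2 h RT.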
JMJD2A Tudor inh: inhibitors of human JMJD2A Tudor domain; AlphaScreen JMJD2A-Tudor / H3K4me3 peptide binding; O75164; 390,000 tested, 4.4% active; AID 504339; Potency, µM (top dose mostly 114 µM), usual class: inhibitors; further: nearly all actives have a fitted effect of over 50% in size
PLK1 PBD block: PLK1 (human) polo-box domain binding inhibition | Plk1 PBD binding of FITC phosphopeptide, fluorescence polarization | 360,000 tested, 2.8% active | Potency, µM, usual class: inhibitors | P53350; further: series mostly up to about 57 µM; nearly all actives have a fitted effect of over 65% in size
Target sequence (P53350 whole entry, looked up, the tested form may be a part): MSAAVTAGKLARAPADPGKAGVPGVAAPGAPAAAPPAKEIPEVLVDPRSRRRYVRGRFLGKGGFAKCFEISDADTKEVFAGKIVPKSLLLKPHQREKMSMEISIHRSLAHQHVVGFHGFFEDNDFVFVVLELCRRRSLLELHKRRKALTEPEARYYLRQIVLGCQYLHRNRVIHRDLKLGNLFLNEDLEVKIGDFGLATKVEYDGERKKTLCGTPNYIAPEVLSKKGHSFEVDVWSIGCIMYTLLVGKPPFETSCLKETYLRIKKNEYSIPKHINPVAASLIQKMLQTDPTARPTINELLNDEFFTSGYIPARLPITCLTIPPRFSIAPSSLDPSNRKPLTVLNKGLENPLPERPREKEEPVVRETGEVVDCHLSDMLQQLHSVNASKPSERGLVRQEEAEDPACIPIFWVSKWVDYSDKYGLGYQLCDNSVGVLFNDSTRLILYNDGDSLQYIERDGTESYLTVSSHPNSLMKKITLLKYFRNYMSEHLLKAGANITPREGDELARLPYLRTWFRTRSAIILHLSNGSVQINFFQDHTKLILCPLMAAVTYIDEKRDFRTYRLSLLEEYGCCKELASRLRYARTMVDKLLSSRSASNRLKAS
Of the large screens only hits and unclear results are named; the others gave an inactive call. In the library only some 12% were active in any assay of this set; here they are far more common. Unless noted, the call rests on the fitted dose curve; in most records, active means well fitted curve in the direction sought with a large enough effect; inconclusive means small, poorly fitted or top-dose-only effect, or another doubt; inactive means no such curve, though single readings can be large; an effect the other way counts as inactive or inconclusive.

COc1ccc2c(c1)C(=O)C(=O)N2	BAZ2B block inconclusive
Cc1ccc(/C=C/c2ccc(N(C)C)cc2)[n+](C)c1	BAZ2B block inconclusive, JMJD2A Tudor inh 25µM
COCCN(C(=O)CSCC(=O)Nc1cccc(C)c1)c1c(N)n(Cc2ccccc2)c(=O)[nH]c1=O	none
Cc1ccc2cccc(OCC(=O)N3CC(C)CC(C)C3)c2n1 (stereo unspecified)	none
CCn1c(CSCc2ccc(F)cc2)nnc1SCC(=O)NCc1ccccc1	none
COc1ccc(CNC(=O)c2cc3cccc4c3n2CC(C)S4)cc1OC (stereo unspecified)	BAZ2B block inconclusive (no result: PI5P4K alpha inh, PLK1 PBD block)
CCCN1C(=O)C2(c3ccccc31)c1c(oc3ccccc3c1=O)C(=O)N2CCCOC(C)C (stereo unspecified)	none (no result: PI5P4K alpha inh, PLK1 PBD block)
COc1ccc(N2CCN(CC(=O)c3ccc(Cl)cc3)CC2)cc1	BAZ2B block inconclusive, G9a inh 22.4µM, JMJD2A Tudor inh inconclusive
COC(=O)c1ccccc1Nc1ccccc1	none (no result: PI5P4K alpha inh)
Cc1ccc(NC(=O)CSc2nc3nc(C)c(Br)cc3[nH]2)cc1F	none
CCc1ccc2[nH]c(=O)c(C(c3nnnn3CC3CCCO3)N3CCCc4ccccc43)cc2c1 (stereo unspecified)	BAZ2B block 50µM, G9a inh inconclusive, JMJD2A Tudor inh inconclusive (no result: PI5P4K alpha inh)
COc1cc(/C=C2\SC(=S)N(CCCCC(=O)O)C2=O)ccc1OS(=O)(=O)c1ccc(C)cc1	BAZ2B block 35µM, HP1b binding inh inconclusive, G9a inh inconclusive, JMJD2A Tudor inh 50µM, PLK1 PBD block 30µM
COc1cc2c(cc1OC)C(c1ccc(-c3ccc(Cl)cc3Cl)o1)=NCC2	BAZ2B block inconclusive, G9a inh inconclusive
O=C(CSc1ccccc1F)NC(=O)NCc1ccco1	PI5P4K alpha inh inconclusive, BAZ2B block 40µM, PLK1 PBD block inconclusive
COCOc1ccc(/C=C/C(=O)c2c(OCOC)cc(OCOC)c(CC=C(C)C)c2O)cc1OCOC	JMJD2A Tudor inh inconclusive (no result: BAZ2B block, G9a inh)
CCCc1cc(N2CCN(C(=O)c3ccco3)CC2)n2c(nc3ccccc32)c1C#N	G9a inh 16µM
Cn1c(SCC(=O)N2c3ccccc3Sc3ccccc32)nnc1-c1ccco1	G9a inh inconclusive
Cc1ccc(N2CC(C(=O)NCc3cccnc3)CC2=O)cc1 (stereo unspecified)	none (no result: PI5P4K alpha inh)
Cc1ccc(NC(=O)CSCC(=O)N(C)CC(=O)Nc2ccccc2C(F)(F)F)cc1	G9a inh 50µM
CCC1(c2ccc(F)cc2)NC(=O)N(CC(=O)Nc2ccc(N3CCCCC3)cc2)C1=O (stereo unspecified)	BAZ2B block 44.7µM, JMJD2A Tudor inh 44.7µM
Cc1cccc(C)c1NC(=O)CCn1cnc2ccccc2c1=O	PLK1 PBD block 27µM
CC(=O)c1ccc(NC(=O)C(C)OC(=O)c2ccc(Br)o2)cc1 (stereo unspecified)	none
COc1ccc(C(=O)Nc2nnc(C3=COCCO3)o2)cc1	BAZ2B block 16µM, JMJD2A Tudor inh 40µM
CCOc1ccccc1OCCOCCN1CCN(Cc2ccccc2)CC1	BAZ2B block 18µM, HP1b binding inh inconclusive, JMJD2A Tudor inh 0.79µM (no result: G9a inh)
COc1ccc(/C=N/NC(=O)c2ccccc2O)cc1Cn1cc([N+](=O)[O-])cn1	none
O=C(O)Cc1sc(NC2CCCCC2)nc1-c1ccc(Cl)cc1	BAZ2B block inconclusive, G9a inh 40µM
O=C(C1=C(O)C(=O)N(Cc2ccco2)C1c1cccs1)c1cccs1 (stereo unspecified)	BAZ2B block inconclusive, G9a inh inconclusive
N#Cc1ccccc1NC(=O)CN1C(=O)NC(Cc2c[nH]c3ccccc23)C1=O (stereo unspecified)	G9a inh 10µM
O=C(O)c1ccc(N/N=C/c2ccc(-c3cc(Cl)ccc3Cl)o2)cc1	BAZ2B block 79µM, JMJD2A Tudor inh 40µM, PLK1 PBD block 21µM
